This passage reports growth inhibition results from PubChem BioAssay (NCI).

A short description of assay [1]: NCI Yeast Anticancer Drug Screen. Data for the rad50 strain (AID 155).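 Further: 0% = growth of vehicle-only cultures of the same strain.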 Conditions: S. cerevisiae rad50 strain growth inhibition; at 50.0 µM; stronger effect = higher value. An outline of the steps:
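Genetically altered yeast (DNA repair pathway); compound treatment; growth inhibition vs vehicle ctrl.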

Assay [2] can be described thus: NCI Yeast Anticancer Drug Screen. Data for the mec2-1 strain (AID 157). The note with it: S. cerevisiae mec2-1 strain, at 50.0 µM, stronger effect = higher value. An outline of the steps:
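Strain: mec2-1 (DNA repair/cell cycle alteration). Compound exposure, then growth measured; inhibition expressed relative to vehicle.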

A short description of assay [3]: NCI Yeast Anticancer Drug Screen. Data for the sgs1 mgt1 strain (AID 161).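 Further: 0% = growth of cultures given vehicle only.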 The note with it: S. cerevisiae sgs1 mgt1 strain, at 50.0 µM, stronger effect = higher value. An outline of the steps: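 Inhibition of yeast growth, normalised to vehicle-treated controls, is reported for a strain bearing genetic alterations in DNA damage repair.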
Assay [4] is described as follows: NCI Yeast Anticancer Drug Screen. Data for the cln2 rad14 strain (AID 165).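 Further: 0% = growth equal to vehicle treated cultures.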 Conditions: S. cerevisiae cln2 rad14 strain, at 50.0 µM, stronger effect = higher value. An outline of the steps: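 Compounds are applied to the cln2 rad14 yeast strain, and growth is then compared with that of vehicle-treated cultures to give inhibition.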
Assay [5] is described as follows: NCI Yeast Anticancer Drug Screen. Data for the bub3 strain (AID 167). The note with it: S. cerevisiae bub3 mutant strain, at 50.0 µM, stronger effect = higher value. An outline of the steps:
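Yeast carrying a defined mutation is treated with each compound, and growth is compared with that of vehicle-exposed cells to give inhibition.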

The nature of assay [6]: NCI Yeast Anticancer Drug Screen. Data for the mlh1 rad18 strain (AID 175). Conditions: S. cerevisiae mlh1 rad18 strain growth inhibition; at 50.0 µM; stronger effect = higher value. An outline of the steps: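 Read-out is yeast growth inhibition, calculated against vehicle-only controls. The compound was applied to a strain engineered with DNA damage repair alterations.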

Compounds without any hit were thinned out: in the full panel of roughly 79,000, 15% have a hit. Unmarked numbers belong to inactive results. Calls of active or inactive are those of the source. No stated cut-off is given here; in the data, active means growth inhibition above about 70%; inactive means the rest.

Take `OC1c2c(ccc3ccccc23)CCC1N1CCCCC1` (stereo not given): the growth inhibition in assay [1] was 12.6%; in assay [2], -4.45%; in assay [3] it was 0.9%; in assay [4], -34.5%; in assay [5], -13.4%; in assay [6], -5%.
Consider `FC(F)(F)c1nc(Nc2ccccc2)c2[nH]cnc2n1`, for which the growth inhibition in assay [1] was -16.4%; in assay [2], 4.55%; in assay [3], 2.45%; in assay [4] it was -20.9%; in assay [5], 12.2%; in assay [6] it was -4.6%.
Consider `CCOc1ccc2nc(NC(=O)CC(C)=O)sc2c1`, for which the growth inhibition in assay [1] was -17.6%; in assay [2] it was -22%; in assay [3], -4.3%; in assay [4], 7.6%; in assay [5], -17.9%; in assay [6], 7.35%.
Take `CCO/N=C(\C(=O)NO)c1ccccc1`: the growth inhibition is -6.35% in assay [1]; 1.6% in assay [2]; 1.5% in assay [3]; -24.4% in assay [4]; -1.9% in assay [5]; 13.2% in assay [6].
On to `CCCCCCCCCCCCCCCSc1ccc2ccccc2c1`, for which the growth inhibition in assay [1] is -17%; in assay [2] it was 1.35%; in assay [3], -5.2%; in assay [4], -25.2%; in assay [5], -13.8%; in assay [6], -13.5%.
In the case of `O=NC1CC=CC1Cl` (stereo not given), the growth inhibition was 18.6% in assay [1]; 0.1% in assay [2]; 0.65% in assay [3]; 9.5% in assay [4]; -8.1% in assay [5]; 22.2% in assay [6].
Take `O=c1ncc2ccccc2[nH]1`: the growth inhibition in assay [1] is -19.9%; in assay [2], -10.7%; in assay [3] it was -9.6%; in assay [4], -4.3%; in assay [5], -12.8%; in assay [6] it was -23.9%.
For the compound `CCOC(=O)C[n+]1cccc(Br)c1`, the growth inhibition in assay [1] was -2.6%; in assay [2], 6.45%; in assay [3] it was -6.85%; in assay [4], -6.5%; in assay [5], 16.3%; in assay [6], -0.45%.
As for `CCCCCCCCCCCCCCCCNC(=O)C(C)O` (stereo not given), the growth inhibition in assay [1] is 23.9%; in assay [2] it was 3.2%; in assay [3] it was 17.2%; in assay [4], -13.9%; in assay [5], 7.7%; in assay [6] it was 30.4%.
`Cc1ccc(S(=O)(=O)NC(=O)C#CCOC2CCCCO2)cc1` (stereo not given): the growth inhibition is 8.7% in assay [1]; -0.85% in assay [2]; -3.3% in assay [3]; 14.3% in assay [4]; 22.6% in assay [5]; 18.2% in assay [6].
Take `Cn1cc(C(C)(c2ccccc2)c2cn(C)c3ccccc23)c2ccccc21`: the growth inhibition was -13.8% in assay [1]; -6% in assay [2]; -4.25% in assay [3]; -24.2% in assay [4]; -5.6% in assay [5]; -11% in assay [6].
For the compound `CC1=C(/C=C/Cl)CC(Cl)C(C)(Cl)C1` (stereo not given), the growth inhibition in assay [1] was -2.25%; in assay [2], -10.4%; in assay [3], -4.5%; in assay [4], 12.5%; in assay [5], -0.45%; in assay [6] it was -45.2%.
Regarding `CC1=C(CCC(C)N)C(C)(C)CCC1` (stereo not given), the growth inhibition in assay [1] was 29%; in assay [2], 14.7%; in assay [3], 28%; in assay [4], 7.75%; in assay [5], 11.4%; in assay [6], 12.8%.
Regarding `O=C1CCC(C(=O)Nc2ccc(Cl)cc2Cl)N1` (stereo not given), the growth inhibition in assay [1] was -0.15%; in assay [2] it was 3.3%; in assay [3], 7.2%; in assay [4] it was 42.4%; in assay [5], 3.45%; in assay [6], 8.75%.
Consider `O=C(O)c1ccc(C(=O)c2ccc(C(=O)c3ccc(C(=O)O)cc3)cc2)cc1`, for which the growth inhibition in assay [1] is -9.1%; in assay [2], -18.4%; in assay [3], 3.65%; in assay [4] it was -52%; in assay [5] it was -13%; in assay [6], -14.8%.
`O=C(O)c1[nH]c(=O)[nH]c(=O)c1CN1CCCCC1`: the growth inhibition in assay [1] was -39.8%; in assay [2] it was -21.6%; in assay [3], -15.1%; in assay [4], -29.9%; in assay [5] it was -23.4%; in assay [6] it was -0.75%.
For `O=C(NC(=O)c1cccc(Cl)c1)Nc1ccccc1`, the growth inhibition was 3.1% in assay [1]; -15.1% in assay [2]; -19.6% in assay [3]; -22% in assay [4]; -10.7% in assay [5]; -5.15% in assay [6].
Consider `Cc1ccc(S(=O)(=O)N/N=C/C(C)(c2ccccc2)c2ccccc2)cc1`, for which the growth inhibition in assay [1] is 70.9% (active); in assay [2] it was 52%; in assay [3], 69.3%; in assay [4], 40.2%; in assay [5], 15.8%; in assay [6], 47.8%.
For `CC(C)=CC(=O)OC1C2C(C)C(=O)OC2C(O)C(C)C2C=CC(=O)C21C` (stereo not given), the growth inhibition in assay [1] is 3.15%; in assay [2], -3.6%; in assay [3] it was 9.6%; in assay [4], 16.9%; in assay [5] it was 11.1%; in assay [6], 8.2%.
For the compound `COC(=O)CNN`, the growth inhibition was -6.05% in assay [1]; -19.4% in assay [2]; -14.8% in assay [3]; -25.1% in assay [4]; -7.25% in assay [5]; 7.9% in assay [6].
